# Hits are enriched below; roughly 5.4% of the tested compounds scored in any of these assays.
# RORgamma inh – inhibitors of mouse ROR gamma transcriptional activity; Potency, µM (titrated, usually from 53.6 µM), for inactives: at the top dose activity change, negative = inhibition, most hits filed as inhibitors; P51450; hit rate 5.4% among 310,000; Drosophila S2 Gal4-RORgamma UAS-luciferase reporter, 20 h; note: potency is the fitted concentration of half-maximal effect; % is set by controls: 0 for no effect and ±100 for the full control effect; nearly all actives have a fitted effect of over 60% in size
# Target sequence (P51450 whole entry, looked up, the tested form may be a part): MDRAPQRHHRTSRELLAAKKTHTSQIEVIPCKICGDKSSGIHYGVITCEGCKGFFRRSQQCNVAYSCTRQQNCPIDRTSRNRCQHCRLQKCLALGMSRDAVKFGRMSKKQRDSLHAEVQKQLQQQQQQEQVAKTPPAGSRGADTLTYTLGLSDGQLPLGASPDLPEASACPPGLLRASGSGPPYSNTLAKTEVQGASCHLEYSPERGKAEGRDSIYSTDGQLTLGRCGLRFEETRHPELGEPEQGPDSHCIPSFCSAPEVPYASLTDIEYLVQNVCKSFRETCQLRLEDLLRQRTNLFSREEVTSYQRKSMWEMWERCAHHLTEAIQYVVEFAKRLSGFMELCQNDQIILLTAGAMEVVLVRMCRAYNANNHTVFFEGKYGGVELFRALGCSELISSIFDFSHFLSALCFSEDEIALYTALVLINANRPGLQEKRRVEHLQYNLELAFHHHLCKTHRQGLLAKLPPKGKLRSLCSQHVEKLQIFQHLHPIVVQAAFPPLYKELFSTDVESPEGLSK
#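 In this cell-based reporter format, copper sulfate (700 uM final) drives Gal4–ROR gamma fusion expression from a metallothionein promoter in Drosophila Schneider cells; compounds preincubated 1 hr, reporter read after 20 hr at ambient temperature.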
# Six1-Eya2 blk – inhibitors of human Six1/Eya2 interaction | activity change, % (no concentration beside the values) | hit rate 0.56% among 360,000 | AID 651725 | AlphaScreen GST-Six1/His-Eya2 binding, biochemical; hits give low values | Q15475+O00167; in the data active = activity change below about -65%; inconclusive = mostly about -30% to -63%; note: % is set by controls: 0 for no effect and ±100 for the full control effect
#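 Compounds are tested against tagged Six1 and Eya2 proteins bridged by glutathione donor and nickel acceptor beads; after a one-hour incubation at 37 °C without light, AlphaScreen emission is recorded.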
# CtBP-E1A blk – blocks the CtBP interaction with E1A; AlphaScreen GST-E1A/His-CtBP binding, 1536-well; hits give low values; activity change, % (no concentration beside the values); hit rate 0.49% among 340,000; in the data active = activity change below about -65%; inconclusive = mostly about -30% to -63%; note: % is set by controls: 0 for no effect and ±100 for the full control effect
#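 AlphaScreen with 125 nM GST-E1A and 125 nM His-CtBP (5X stocks) in Tris pH 8.0, 300 mM NaCl, BSA, Tween 20, TCEP. Compounds preincubated 2 h at 37 deg C, then glutathione donor/nickel acceptor beads added for 1 h at 37 deg C in dark.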
# p53 reactivation – mutant p53 re-activation in reporter cells | H1299 p53-A138V BP100-luciferase reporter, luminescence, 24 h | Potency, µM (doses to about 92.2 µM), for inactives: top-dose activity change, positive = activation, usual class: activators | hit rate 0.063% among 320,000; note: potency is the fitted concentration of half-maximal effect; % of control where 0% means no effect; nearly all actives have a fitted effect of over 45% in size
#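 p53-null H1299 cells stably carrying temperature-sensitive p53-A138V and a BP100-luciferase reporter were pinned with compounds (4-point, 1:5 series) and held 24 hrs at 37 deg C. Luminescence was read 10 min after detection reagent.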
# VP16 counter – inhibits Gal4-VP16 luciferase reporter, ROR gamma counter-screen | Drosophila S2 Gal4-VP16 UAS-luciferase, luminescence, 20 h | Potency, µM (series often up to 53.6 µM), for the others: at the highest dose activity, negative = inhibition, hits mostly inhibitors | hit rate 3.5% among 310,000;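 note: Gal4-VP16 expression switched on by copper sulfate through the metallothionein promoter; potency is the fitted concentration of half-maximal effect; % is set by controls: 0 for no effect and ±100 for the full control effect; nearly all actives have a fitted effect of over 50% in size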
# Numbers without * were called inactive; ? = inconclusive; nt = not tested or not shown; [ ] = remark or other dose. Unless noted, calls come from the whole dose curve; as a rule, active = well fitted curve in the direction sought with a large enough effect; inconclusive = small, poorly fitted or top-dose-only effect, or another doubt; inactive = no such curve, though single readings can be large; an effect the other way counts as inactive or inconclusive.
SMILES,RORgamma inh,Six1-Eya2 blk,CtBP-E1A blk,p53 reactivation,VP16 counter
CCS(=O)(=O)c1ccc(N=Nc2ccc(O)c3ncccc23)c(OC)c1,7.08µM*,-83.2*,-93.0*,-1.3%,15.8µM*
CCOC(=O)c1cccc(NC(=O)c2c(N)n(C)c(=O)[nH]c2=O)c1,nt,7.3,-13.3,nt,nt
CN(C)Cc1ccccc1-c1cc(N(C)C)ncn1,-3.1%,nt,nt,nt,2.0%
COc1ccc(NC(=O)c2cc(S(=O)(=O)N(Cc3ccccc3)c3ccccc3)ccc2Cl)cn1,3.8%,-1.1,-0.6,-3.8%,-12.2%
CC(C)(C)c1ccc(C(=O)N/N=C/c2ccccn2)cc1,1.41µM*,-22.4,-29.2,?,4.47µM*
COc1ccc(NC(=O)CSc2nnc(-c3cccs3)n2N)cc1S(N)(=O)=O,nt,5.2,-0.4,5.4%,nt
C=CCN(CC=C)Cc1c(C)[nH]c2c(C)c(C)ccc2c1=O,?,0.8,0.0,-2.5%,12.6µM*
CC(C)CC(=O)NC(=S)Nc1ccc(N2CCCC2)c(Cl)c1,0.398µM*,-25.8,-7.9,9.9%,2.82µM*
Cc1cc(NC(=O)COC(=O)[C@@H]2CCCN2C(=O)c2cccs2)no1,nt,9.6,0.0,nt,nt
Cc1ccc(C(=O)COC(=O)CSc2cccc3cccnc23)c(C)c1,nt,0.0,-76.8*,nt,nt
O=C(NC(=S)Nc1ncccn1)c1ccc(Cl)cc1Cl,7.08µM*,1.8,5.3,?,-0.7%
COc1ccc(-n2c(N)c(-c3nc4ccccc4n3C)sc2=S)cc1,6.31µM*,-9.0,-4.3,3.4%,-13.1%
Cc1cc(C)nc(S/C=C/C(=O)c2ccccc2F)n1,7.94µM*,19.0,0.0,-6.3%,10µM*
CCN(CC)S(=O)(=O)c1ccc(C(=O)Nc2nnc(CSC)o2)cc1,1.12µM*,4.9,-2.5,-1.7%,3.98µM*
Cc1c(C(=O)N2CCN(S(=O)(=O)c3ccccc3)CC2)oc2ccc(Br)cc12,nt,-3.3,-4.2,2.2%,nt
Cc1ccc(F)c(NC(=S)Nc2cccc3ccccc23)c1,11.2µM*,nt,nt,2.6%,?
C=C(C)C1CC=C(C)CC1 (stereo unspecified),17.4%[10 µM],nt,nt,nt,-5.2%
O=C(Cn1nc(C(=O)O)c2ccccc2c1=O)Nc1ccc2c(c1)C(=O)c1ccccc1C2=O,1.0%,nt,nt,8.8%,8.5%
O=C(NC(=S)Nc1cc(Cl)ccc1N1CCOCC1)c1ccccc1[N+](=O)[O-],3.55µM*,-26.6,-4.0,-20.3%,3.55µM*
N#CC1=C(N)SC(N)=C(C#N)C1c1c(Cl)cccc1Cl,8.91µM*,-5.1,-0.4,10.3%,?
COc1cccc(C(C)NC(=S)NCc2ccc(F)cc2)c1 (stereo unspecified),5.01µM*,-13.5,-1.8,-12.5%,8.91µM*
CCC(C)(C)c1ccc(Oc2cccc(C(=O)O)c2)cc1,-26.4%,-7.6,7.2,19.5%,?
O=C(NCc1ccccn1)c1c(O)c2cccc3c2n(c1=O)CC3,2.82µM*,0.9,0.7,2.0%,?
Cc1cc(N/N=C2\CC(C)CC(C)(C)C2)nc2ccccc12 (stereo unspecified),12.6µM*,-4.7,-5.3,-0.9%,-3.8%
CC(=O)N(C)c1ccc(N2CCOCC2)c2c1C(=O)c1ccccc1C2=O,nt,13.8,17.2,nt,nt
SMILES,RORgamma inh,Six1-Eya2 blk,CtBP-E1A blk,p53 reactivation,VP16 counter
COc1cccc(CNC(=S)Nc2cccc(Cl)c2C)c1,5.01µM*,-6.8,3.7,10.9%,3.55µM*
COc1cc(C2CC(=O)Oc3cc(C)c(Br)c(C)c32)cc(OC)c1OC (stereo unspecified),?,-9.6,-2.1,-2.0%,5.62µM*
COc1cc(/C=N/Nc2nc3ccccc3s2)cc([N+](=O)[O-])c1O,6.7%,-81.8*,nt,11.0%,-14.8%
O=C(Oc1ccc(Cl)c2cccnc12)N1CCOCC1,-14.8%,1.4,-1.0,?,-3.1%
C=C(C)CNC(=S)N/N=C(\C)c1ccc(-n2ccnc2)cc1,6.31µM*,-19.1,-5.0,-4.8%,7.94µM*
COCCCNC(=O)COC(=O)c1ccc(-c2nc3ccccc3s2)s1,2.82µM*,-2.0,nt,?,0.282µM*
Cc1cccc(C(=O)N/N=C/c2ccccn2)c1,6.31µM*,-28.6,6.4,?,14.1µM*
CC(NC(=S)NC1CCCCC1)c1ccc(C(C)(C)C)cc1 (stereo unspecified),1.58µM*,16.8,-16.2,?,2µM*
Cc1ccc([C@@H]2CC=C(C(=O)O)CN2S(=O)(=O)c2ccc(C)cc2)cc1,nt,1.3,nt,21.6%,nt
NNc1nc(Nc2ccccc2)nc(N2CCCCC2)n1,5.01µM*,-13.7,6.6,13.4%,7.08µM*
COc1ccc(NC(=S)N(CCCN2CCOCC2)C(C)c2cc3cccc(OC)c3o2)cc1 (stereo unspecified),-2.2%,-13.7,-4.4,10.4%,-8.5%[10 µM]
O=C(COc1ccc(-c2ccccc2)cc1)N1CCN(C(=O)c2cccs2)CC1,8.9%,-74.1*,7.0,5.6%,11.1%
Oc1ccccc1CC=NC1CCCCC1,nt,-0.2,3.9,nt,nt
COC(=O)C1=C(C)NC(=S)NC1c1sccc1C (stereo unspecified),15.8µM*,-18.0,-2.8,1.7%,-9.6%
C[C@@H](C(=O)NCc1cccc2ccccc12)[C@H]1C[C@]1(C)[C@H](NC(=O)OCc1ccccc1)c1ccccc1,14.5%,nt,nt,nt,-1.6%
O=C(CCCc1nc(-c2ccccc2)no1)Nc1cccnc1,-16.6%[10 µM],0.6,2.6,4.1%,?
COCCCNC(=S)N/N=C/c1ccccc1O,0.562µM*,-89.6*,nt,6.4%,3.55µM*
CCOC(=O)[C@]12CCCC=C1N(CCC1=CCCCC1)C(=O)[C@H](CC(=O)NCc1ccccc1)C2,nt,-5.2,-2.9,nt,nt
CC(=O)c1c(C)[nH]c(C(=O)Nc2cccc(S(=O)(=O)N(C)C)c2)c1C,10.4%,-9.3,-5.1,3.7%,?
COc1cccc2cc(C(C)N(CCCN3CCOCC3)C(=S)Nc3ccc(C)c(C)c3)oc12 (stereo unspecified),11.2µM*,-22.1,-21.5,6.5%,?
CCN(CC)C(=O)Cn1cc(S(=O)(=O)CC(=O)NC2CCCCC2)c2ccccc21,11.9%,7.7,-21.8,0.6%,9.6%
Fc1cccc(/C=N/n2c(C3CCCCC3)n[nH]c2=S)c1,3.98µM*,-4.7,3.0,2.3%,8.91µM*
CC(c1ccccc1)n1c(-c2ccncc2)n[nH]c1=S (stereo unspecified),?,0.9,-1.3,2.5%,?
O=C(Nc1ccc(NC(=O)c2ccco2)cc1)c1ccc2c(c1)OCO2,22.4µM*,16.3,0.0,5.6%,?
C=CCNC(=S)NNC(=O)CCC(O)CCCCC (stereo unspecified),10µM*,-8.9,-2.3,-1.8%,-16.1%
COc1ccc(-c2nc(C)ncc2N=Nc2ccccc2)cc1,13.3%,?,?,-0.6%,10.1%
